Hits are enriched below; roughly 2.9% of the tested compounds scored in any of these assays.
NadD block: blocks S. aureus nicotinate mononucleotide adenylyltransferase; purified NadD enzyme, colorimetric absorbance read-out; inhibition, % at 20 µM; 360,000 tested, 0.78% active; in the data active = inhibition above about 26%
A3G deaminase: APOBEC3G (human) deaminase inhibition; inhibition, % at 20 µM; recombinant A3G, ssDNA deamination FAM/TAMRA fluorescence; AID 493012; 330,000 tested, 0.28% active;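 active = inhibition of at least 40% at 20 µM, with no more than 30% in the related APOBEC3A deaminase screen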
Target sequence (Q9HC16 whole entry, looked up): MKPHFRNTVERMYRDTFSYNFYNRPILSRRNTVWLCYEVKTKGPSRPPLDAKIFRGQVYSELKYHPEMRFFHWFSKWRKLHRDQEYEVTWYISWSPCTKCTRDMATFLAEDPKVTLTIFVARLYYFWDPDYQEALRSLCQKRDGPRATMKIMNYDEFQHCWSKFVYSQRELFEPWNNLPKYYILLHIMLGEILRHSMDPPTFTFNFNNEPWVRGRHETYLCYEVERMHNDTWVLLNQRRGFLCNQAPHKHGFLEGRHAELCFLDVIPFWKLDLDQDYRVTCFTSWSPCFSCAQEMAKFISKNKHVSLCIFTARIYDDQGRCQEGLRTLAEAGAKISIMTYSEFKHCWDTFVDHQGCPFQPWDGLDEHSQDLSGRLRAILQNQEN
H9c2 TAG inh: inhibitors of triacylglycerol accumulation; H9c2 cells, Nile Red lipid (TAG) fluorescence; cells loaded with 200 µM oleic acid; 230,000 tested, 0.66% active; inhibition, % at 12.5 µM;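 active = pattern-corrected inhibition of lipid staining of at least 50% with the nuclear-stain viability signal not falling by more than 50%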
APOBEC3A inh: blocks human APOBEC3A ssDNA deamination; recombinant A3A, FAM/TAMRA ssDNA deamination fluorescence; P31941; AID 493011; 330,000 tested, 0.41% active; inhibition, % at 20 µM;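 active = at least 40% inhibition at 20 µM here, with at most 30% in a related deaminase screen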
PfG6PD inh: PfG6PD (Plasmodium falciparum) enzyme inhibition; PfGluPho enzyme, NADPH resazurin-diaphorase fluorescence; inhibition, % at 20 µM; 350,000 tested, 0.78% active; AID 504690;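 active = inhibition reaching at least a set limit at 20 µM in the primary screen, cut at about 59% in these data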
Cardio protect: myocardial damage modulation in H9c2 cells; H9c2 cardiomyocytes, H2O2 injury protection, ATPLite, 2 h; protection from H2O2 cell death, % at 20 µM; 360,000 tested, 0.63% active;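 active = compounds giving at least 50% protection of heart cells from peroxide-induced death in the single-dose screen, raw or plate-pattern-corrected value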
NadD inh conf: NadD (S. aureus) inhibition, single concentration confirmation. inhibition, % at 20 µM. AID 624309. shares compounds with NadD block. 2,000 tested, 13% active. purified S. aureus NadD, colorimetric enzyme assay; in the data active = inhibition mostly above about 42%, no sharp cut-off; inactive = mostly below about 42%
Large screens that a line does not name were inactive (follow-up assays come after a bar, where shown).

O=C(/C=C/c1cccc(F)c1)NCCCn1ccnc1	none (no result: H9c2 TAG inh)
CN(C)c1ccc(C(CN)c2c[nH]c3ccccc23)cc1 (stereo unspecified)	NadD block 31 | NadD inh conf inactive
CCCn1nnnc1COc1ccc(C(N)=O)cc1	none (no result: H9c2 TAG inh)
CCC(C)n1c(=O)c(C(=O)Nc2ccccc2S(N)(=O)=O)c(O)c2ccccc21 (stereo unspecified)	NadD block 33 | NadD inh conf 64
C#CCn1c(=NC(=O)c2ccc(S(=O)(=O)N3CCCc4ccccc43)cc2)sc2cc(S(N)(=O)=O)ccc21	NadD block 50 (no result: H9c2 TAG inh) | NadD inh conf inactive
COc1ccc(Nc2nnc(SC(C(=O)Nc3ccc(OC)c(Cl)c3)c3ccccc3)s2)cc1 (stereo unspecified)	NadD block 32 (no result: H9c2 TAG inh) | NadD inh conf inactive
CCOC(=O)c1c2ccc(OCC(=O)N/N=C/c3ccc(C)cc3)cc2n2ccccc12	NadD block 37, Cardio protect 54 | NadD inh conf inactive
CSc1ccc(C2C(C#N)=C(N)Oc3c2ccc(=O)c2c(C)oc(C)c32)cc1 (stereo unspecified)	NadD block 57.7 | NadD inh conf inactive
CCNc1nc(NCC)nc(Oc2ccc(OCc3ccccc3)nn2)n1	none (no result: NadD block, H9c2 TAG inh, PfG6PD inh, Cardio protect)
NNC(=O)c1oc2nc(-c3ccco3)cc(-c3ccco3)c2c1N	none
O=C(CN(C(=O)c1csnn1)c1ccccc1F)NC1CCCCC1	none (no result: H9c2 TAG inh)
CCOc1ccc(CCN2C(=S)N([C@@H](CC(C)C)CN3CCCC3CN3C(=S)NC[C@@H]3Cc3ccc(O)cc3)C[C@@H]2Cc2ccccc2)cc1 (stereo partly specified)	NadD block 33.6 (no result: A3G deaminase, APOBEC3A inh) | NadD inh conf inactive
O=C1N=C(N2CCCC2)S/C1=C\c1cn[nH]c1-c1ccccc1	none (no result: NadD block, H9c2 TAG inh, PfG6PD inh, Cardio protect)
COc1cc2c(cc1OC)C1(Nc3c-2c(Cc2ccccc2)nn3-c2ccccc2)C(=O)Nc2ccccc21 (stereo unspecified)	NadD block 45 | NadD inh conf inactive
NC(=O)COC(=O)c1ccccc1OCc1ccccc1Cl	none
Cc1ccc(C(NC(=O)Nc2ccccn2)C(Cl)(Cl)Cl)cc1F (stereo unspecified)	none (no result: H9c2 TAG inh)
O=C1NC[C@H](Cc2ccccc2)N(C[C@@H]2CCCN2C[C@H](Cc2ccc(O)cc2)N2C[C@H](Cc3ccc(O)cc3)N(CC3CCCCC3)C(=O)C2=O)C1=O	NadD block 32 (no result: A3G deaminase, H9c2 TAG inh, APOBEC3A inh, PfG6PD inh, Cardio protect) | NadD inh conf inactive
Nc1ccc(O)c(-c2nc3ccccc3s2)c1	NadD block 63 | NadD inh conf inactive
O=C(NNC(=S)NC(=O)c1cccc([N+](=O)[O-])c1)c1ccc(O)cc1	none (no result: H9c2 TAG inh)
O=C(NC(C(=O)N/N=C/c1c2ccccc2cc2ccccc12)c1n[nH]c(=O)c2ccccc12)c1ccccc1 (stereo unspecified)	NadD block 51 (no result: H9c2 TAG inh) | NadD inh conf inactive
CCOc1ccc2nc(Cl)c(C3CC(c4ccco4)=NN3S(=O)(=O)c3ccccc3)cc2c1 (stereo unspecified)	NadD block 36 (no result: H9c2 TAG inh) | NadD inh conf inactive
Cn1ncc(Br)c1C(=O)NC1CCCCCC1	none
COc1ncc(-c2ccc(N3C(c4ccsc4)=Cc4ccc(F)cc4C3CC(=O)c3ccco3)cc2)cn1 (stereo unspecified)	NadD block 35 (no result: A3G deaminase, H9c2 TAG inh, APOBEC3A inh, PfG6PD inh, Cardio protect) | NadD inh conf inactive
CCc1ccc(NC(=O)CCC(=O)Nc2nnc(C(C)C)s2)cc1	none (no result: H9c2 TAG inh)
COc1cccc(-c2cnc(C(O)c3ccc(C)cc3C)[nH]2)c1 (stereo unspecified)	none (no result: A3G deaminase, APOBEC3A inh, PfG6PD inh)
O=C(N=c1ccn(-c2nc3ccccc3nc2NS(=O)(=O)c2ccc(Cl)cc2)cc1)c1cccs1	NadD block 29 | NadD inh conf inactive
O=C(CC1c2ccccc2C=C(c2ccsc2)N1c1ccc(-c2cccnc2)cc1)C1CC1 (stereo unspecified)	NadD block 33 (no result: A3G deaminase, H9c2 TAG inh, APOBEC3A inh, PfG6PD inh, Cardio protect) | NadD inh conf inactive
COc1ccc(/C=N/NC(=O)c2cc(Br)ccc2O)cc1Cn1cc(Cl)cn1	NadD block 39 (no result: H9c2 TAG inh) | NadD inh conf inactive

Bioassay records: PubChem, Sanford-Burnham Center for Chemical Genomics
